This is an account of results in PubChem BioAssay (Tox21).

Structures are written as SMILES. Inconclusive results are not listed. A call without a number means that no potency is given here. Active and inactive are the calls of the source. The call rests on the fitted dose curve.

This assay in a line: p53 small molecule agonists, cell-based qHTS assay with rat liver microsomes (AID 1963578). The following applies: HCT-116 p53RE-bla, beta-lactamase ratio, 16 h; series mostly up to 66 µM. A digest of the protocol:
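Metabolic activation by rat liver microsomes and NADPH, each 0.5 mg/mL final, added right after compounds to p53RE-bla reporter cells (4,000/well, plated 5 h earlier). 16 h at 37 C, then LiveBLAzer substrate for 2 h at room temperature in the dark; fluorescence read-out.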
Background: Quantitative high-throughput screening tests each substance at several concentrations.
Turning to `COc1ccc(NC(C)=O)cc1`, the Potency result was “inactive”.
Regarding `c1cnc2cc3c(cc2n1)C1CNCC3C1`, the Potency result was “inactive”.
For `OCc1c2ccccc2cc2ccccc12`, the Potency result was “inactive”.
Next, `Oc1ccc(Cl)cc1Sc1cc(Cl)ccc1O`: “inactive”; `CCCc1ccccc1`: “inactive”; `CC(=O)CC(C)=O`: “inactive”.
Regarding `C=CC(=O)OCCCCCC`, the Potency result is “inactive”.
Consider `CC(C)(C)C(=O)OCOP(=O)(COCCn1cnc2c(N)ncnc21)OCOC(=O)C(C)(C)C`, for which the Potency entry is “inactive”.
Turning to `Oc1ccc(C(c2ccc(O)cc2)C(Cl)(Cl)Cl)cc1`, the Potency entry is “inactive”.
In the case of `Nc1cc(S(=O)(=O)O)cc2cc(S(=O)(=O)O)cc(O)c12`, the Potency result is “inactive”.
Consider `N=C(N=C(N)N)N1CCOCC1`, for which the Potency entry was “inactive”.
`Oc1c(Cl)ccc(Cl)c1Cl`: the Potency result was “inactive”.
Next, `CC1=CC[C@@]23C[C@@H]1C(C)(C)[C@@H]2CC[C@H]3C`: “inactive”.
`O=C(O)c1cccc(C(F)(F)F)c1`: the Potency entry is “inactive”.
For the compound `CC(O)Cn1cnc2c1c(=O)n(C)c(=O)n2C` (centres undefined), the Potency result was “inactive”.
Consider `CN(C)CCOC(c1ccc(Cl)cc1)c1ccccn1` (centres undefined), for which the Potency entry was “inactive”.
As to `O=C(O)c1cc(-c2ccccc2)nc2ccccc12`, the Potency entry was “inactive”.
As for `CC1(C)C(O)C(C)(C)C1O` (centres undefined), the Potency result is “inactive”.
The same measure for `Cc1ccc(N(C)C)cc1`: “inactive”; for `C/C=C/C(=O)CCCC`: “inactive”.
The same measure for `CC(C)(c1ccc(O)cc1)c1ccc(O)cc1`: “inactive”; for `C=CCCCCCCCC`: “inactive”; for `CC(C)=O`: “inactive”.
Consider `O=C(O)[C@@H]1[C@H]2C[C@H]3c4[nH]c5ccccc5c4CCN3C[C@@H]2CC[C@@H]1O`, for which the Potency entry is “inactive”.
The same measure for `C=CC(C)CCC=C(C)C` (centres undefined): “inactive”.
The same measure for `O=C(O)C(=O)Nc1cccc(-c2nn[nH]n2)c1`: “inactive”; for `CN(C)N=Nc1ccccc1`: “inactive”; for `OCCOc1ccc(OCCO)cc1`: “inactive”.
Take `CC1=C(CC(=O)O)c2cc(F)ccc2/C1=C\c1ccc(S(C)=O)cc1` (centres undefined): the Potency entry is “inactive”.
With `CC(C)CCCCCCc1ccc(O)cc1`, the Potency entry is “inactive”.
For `C=CCS(=O)(=O)O`, the Potency result was “inactive”.
The same measure for `CCCCSCCCC`: “inactive”; for `CCNc1nc(N)nc(Cl)n1`: “inactive”.
Next, `Cc1ccc(N)cc1[N+](=O)[O-]`: “inactive”; `Cc1c(C)c2c(c(C)c1O)CCC(C)(COc1ccc(CC3SC(=O)NC3=O)cc1)O2` (centres undefined): “inactive”; `CCCC1O[C@@H]2C[C@H]3[C@@H]4CCC5=CC(=O)C=C[C@]5(C)[C@H]4[C@@H](O)C[C@]3(C)[C@]2(C(=O)CO)O1` (some centres undefined): “inactive”.
Regarding `CC(C[N+](C)(C)C)OC(N)=O` (centres undefined), the Potency result is “inactive”.
Next, `O=C(O)CCCCCCCCCCCC(=O)O`: “inactive”.
On to `COc1cc(C(=O)N2CCOCC2)cc(OC)c1OC`, for which the Potency result was “inactive”.
